Cycloheximide cs – Cycloheximide Counterscreen for Small Molecule Inhibitors of Shiga Toxin | AID 2314, 2010 | cell reporter, cycloheximide protein synthesis inhibition counterscreen | 300,000 tested, 12% active | max response, %; in the data active = max response mostly above about 13%, no sharp cut-off; inactive = mostly below about 14%; also: read at 38.3 µM for the half of the compounds with a filed dose; 0% is about no effect
Pf growth 96h – Primary qHTS for delayed death inhibitors of the malarial parasite plastid, 96 hour incubation; P. falciparum luciferase reporter growth, 96 h; Potency, µM (highest dose often 28.7 µM), inactives show top-dose activity change, negative = inhibition, usual class: inhibitors; 320,000 tested, 6.9% active; also: potency is read from the fitted curve at half-maximal effect; % is scaled to controls: 0 for no effect and ±100 for the full control effect
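Delayed-death screen, second-generation endpoint: infected erythrocytes, 2% hematocrit, 0.05% parasitemia final; 96 hours at 37 C, 5% CO2; luciferase detection reagent; luminescence decrease equals reduced growth.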
Shiga inhibitor – A qHTS for Small Molecule Inhibitors of Shiga Toxin. Vero cells, Shiga toxin protein synthesis inhibition reporter. inhibition, % at 38.7 µM. 290,000 tested, 9.2% active. AID 2315, 2010; in the data active = inhibition mostly above about 28%, no sharp cut-off; inactive = mostly below about 43%; also: 0% is about no effect
NS1 inh – qHTS Assay for Inhibitors of Influenza NS1 Protein Function. 270,000 tested, 0.4% active. Potency, µM (doses to about 46.1 µM), for inactives: at the highest dose activity, positive = more growth; calls by dose curve; also: potency is read from the fitted curve at half-maximal effect; actives are rising curves; nearly all actives have a fitted effect of over 50% in size
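In this qHTS, NS1 from influenza A is expressed in budding yeast, where it slows growth. Cells are switched from glucose to 2% galactose medium (pH 6.0, -URA), treated with compound, and growth recovery is read at OD600.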
Pf growth 48h – Primary qHTS for delayed death inhibitors of the malarial parasite plastid, 48 hour incubation; P. falciparum luciferase growth in erythrocytes, 48 h; Potency, µM (series often up to 28.7 µM), inactives show top-dose activity change, negative = inhibition, usual class: inhibitors; 310,000 tested, 5.9% active; also: potency is read from the fitted curve at half-maximal effect; % is scaled to controls: 0 for no effect and ±100 for the full control effect
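Parasite viability was followed by luminescence of a genomically integrated firefly luciferase. Cultures held 0.1% parasitemia at 2% hematocrit (final), incubated under 5% CO2 at 37 C.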
* hit, by the source's call; ? = inconclusive; . = no result given; ! = not active in a repeat; [ ] = dose if it differs, or a comment. Only some compounds are listed: those with a hit (about 21% of all), similar ones and a draw of the others. Unless noted, calls follow the shape of the dose curve; as a rule, active = well fitted inhibition curve with a large enough effect; inconclusive = small, poorly fitted or top-dose-only effect, or another doubt; inactive = no such curve, though single readings can be large or run the other way.

SMILES	Cycloheximide cs	Pf growth 96h	Shiga inhibitor	NS1 inh	Pf growth 48h
COC(=O)c1cc(S(=O)(=O)NCc2cccs2)c[nH]1	10	12µM*	-5	-11%	3%
Cc1ccc(-c2noc(CCC(=O)Nc3cccc(C#N)c3)n2)cc1	34*	?	34*	-49%	?
CCCCn1c(SCC(=O)c2ccc3c(c2)OCCO3)nnc1-c1ccoc1C	-2	2%	-14	-6%	-22%
CC(/C=N/NC(=O)c1ccncc1)=C\c1ccccc1	23*	33%	52*	-11%	?
Cc1ccc(-n2ncc(C(=O)N3CCN(C(=O)c4ccco4)CC3)c2-n2cccc2)cc1	-2	?	-4	-4%	?
CC(=O)c1ccc(NC(=S)NCc2ccco2)cc1	36*	-16%	58*	1%	10%
Cc1ccc2c(C)c(C(=O)NCCN3CCCC(O)C3)oc2c1C (centres undefined)	10	24%	4	-6%	-8%
COCCSc1ccccc1C(=O)Nc1nncs1	-1	-10%	-11	-1%	5%
CC(=O)Oc1c(/C=C(\C#N)C(N)=O)[nH]c2ccccc12	22	-15%	11	-20%	10µM*
CC(C)(C)OC(=O)N[C@@H](Cc1ccccc1)C(=O)N1CCC(C(=O)NCC(=O)O)CC1	-2	21%	-1	4%	18%
CC(NC(=O)c1ccccc1F)C1CC1 (centres undefined)	-3	21%	-2	1%	9%
S=C(Nc1ccc(Oc2ccccc2)cc1)NC1CCCCC1	17	9%	9	20%	0%
CN1c2ccccc2C2(C)CCCC3=Cc4cccc([N+](=O)[O-])c4OC312 (centres undefined)	-1	?	-6	-9%	?
O=C(CC1SC(=Nc2cccc3ccccc23)N(Cc2ccccn2)C1=O)Nc1ccccc1Br (centres undefined)	-3	8.3µM*	2	18%	9.3µM*
O=C(Nc1ccc2oc(-c3ccncc3)nc2c1)c1ccc([N+](=O)[O-])o1	32*	?	53*	-40%	6.6µM*
Cc1ccc(S(=O)(=O)Nc2cccc(-c3ccc(N4CCCCCC4)nn3)c2)cc1C	39*	13µM*	115*	4%	22%
CCN(CC)CC(=O)Nc1ccc2c(c1)N(C(=O)CN(CC)CC)c1ccccc1CC2	14	.	-19	3%	10µM*
CCOC(=O)N1CCN(C(=O)CC(=O)Nc2ccc3nc4n(c(=O)c3c2)CCCCC4)CC1	1	7%	-13	-3%	5.9µM*
O=C(O)C1Nc2c(Cl)cc(Cl)cc2C2C=CCC12 (centres undefined)	-3	?	-15	10%	14%
COc1ccc(CSc2nnc(C)s2)cc1F	16*	?	73*	.	94%
COc1ccc(C(=O)NNC(=S)NC(=O)c2ccc(Br)o2)cc1OC	8	1%	-13	6%	?
Cc1cc(O)c2c(CN3CCN(Cc4ccccc4)CC3)cc(=O)oc2c1	1	8.3µM*	-2	-4%	?
CCN(CC)S(=O)(=O)c1ccc(S(=O)(=O)Nc2ccc(C(=O)N3CCCC3)cc2)cc1	-1	-21%	-18	-2%	-18%
NS(=O)(=O)c1ccc(CCNC(=O)CCCn2ncn3c(cc4occc43)c2=O)cc1	-2	?	-4	-10%	30%
CCCCNC(=O)c1cc(-c2ccc(OC)c(OC)c2)on1	14*	3.3µM*	31	-52%	.
SMILES	Cycloheximide cs	Pf growth 96h	Shiga inhibitor	NS1 inh	Pf growth 48h
Cc1cc(C)n(-c2nc(N(C)C)nc(N3CCOCC3)n2)n1	-2	-9%	-15	1%	.
COc1ccc(C=O)cc1Cn1c(C)cc(C)c(C#N)c1=O	-4	2%	-22	.	3%
O=C(O)CC1SC(N/N=C/c2ccc(Br)cc2)NC1=O (centres undefined)	44*	18%	79*	.	299%
Cc1oc(/N=C/c2ccccc2O)c(C#N)c1C	7	22%	-13	6%	31%
CCCCC(=O)Nc1nn(CCC)c2nc3ccccc3cc12	-3	?	-6	-4%	12µM*
NC(=O)C1CCN(c2nc(C3CC3)nc3c2nnn3Cc2ccccc2)CC1	-1	?	-11	7%	13µM*
COc1ccc(C(C)=O)cc1COC(=O)c1ccc(S(=O)(=O)N(C)C)cc1	9	?	17	.	-27%
Nc1ncnc2c1cnn2-c1ccccc1	29*	8%	91*!	-12%	66%
COCCCN1CN(S(=O)(=O)c2cccs2)c2nc3ccccc3nc21	-1	?	54	2%	-10%
Cc1ccc2c(c1)nnn2C1CCN(C(=O)NC23CC4CC(CC(C4)C2)C3)CC1	-2	60%	-7	5%	9%
COc1ccc(-c2cc3c(=O)n(CC(=O)N4CCCC4)ncn3n2)cc1	-2	?	11	0%	39%
C(=N\Nc1ccc2nncn2n1)/c1ccccn1	6	9.3µM*	13	1%	-75%
O=C(CN1CCc2cc3c(cc2C1)OCCCO3)Nc1ccc(S(=O)(=O)N2CCCC2)cc1	-4	13µM*	10	-1%	?
O=C(CSc1nnc(CCc2nc3ccccc3[nH]2)n1-c1ccccc1)NCc1ccccc1	4	10µM*	-1	-15%	?
COc1ccc(NC(=O)CN(c2cc(C)cc(C)c2)S(=O)(=O)c2c(C)noc2C)cc1	-3	77%	-7	-17%	.
CC(C)(C)c1ccc(C(=O)NNC(=S)NC(=O)c2cccnc2)cc1	24*	?	53*	-43%	13µM*
CC(C)N1CCC(N2CCN(Cc3ccc(-c4ccccc4Cl)o3)CC2CCO)CC1 (centres undefined)	-1	0%	-8	1%	-11%
O=C(Nc1ccc(Oc2cccnc2)cc1)C1CCN(Cc2cc(Cl)ccc2O)CC1	10	?	23	-9%	1.3µM*
COc1cc(NC(=O)c2cc([N+](=O)[O-])ccc2NC(=O)CNC2CCCCC2C)cc(OC)c1 (centres undefined)	-3	36%	-5	6%	0.41µM*
CN(C)c1ccc(NC(=O)CCn2c(=S)oc3ccccc32)cc1	55*	2%	95*	.	193%
Cn1c(SCc2cccnc2)nc2c(c1=O)SCC2	3	?	-8	-1%	-2%
CC1(C)[C@@H]2CC[C@]1(CC(=O)O)[C@H](Cl)C2	.	.	.	-4%	.
CCOC(=O)c1c(NC(=O)CSc2nc3ccccc3c(=O)n2-c2ccc(F)cc2)sc(C(C)=O)c1C	-2	3.3µM*	-7	15%	4.1µM*
Cc1cc(N2CCN(C(=O)c3cccs3)CC2)c(F)cc1[N+](=O)[O-]	-1	18%	9	-10%	-33%
COc1ccc2oc(C)c(C(=O)c3ccc(C)cc3)c2c1	22*	15%	36*	-34%	13%
